From PubChem BioAssay
Activity calls are given as the source filed them.

Legend:
[1] = target: Albumin (Bos taurus) (UniProt P02769); assay: compounds binding labelled BSA control protein – biochemical, small-molecule microarray, Alexa647 label, 635/667 nm fluorescence, artefact control for SMM control protein annotation, profiling panel (AID 1118); conditions: BSA-A647 binding, fluorescence 635 nm, higher = more signal;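 note: score merges 667 nm emission intensity and signal-to-noise per printed compound spot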
[2] = probe aXIP binding to arrayed compounds – biochemical, NeuroSMM set, 635/667 nm fluorescence, primary screen (AID 1119); conditions: small-molecule microarray, higher = more signal, called active from +8 up or from −8 down;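 note: probe is the protein aXip251-270 applied at 1 µg/mL to compound-printed slides; binding of probe to printed compounds measured as 667 nm fluorescence plus signal to noise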
[3] = probe aNOTCH3 binding on compound microarray – biochemical, small-molecule microarray, 635/667 nm fluorescence, primary screen (AID 1120); conditions: higher = more signal;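 note: probe is a biotin-tagged antibody raised against NOTCH3 rather than NOTCH3 protein; score merges spot fluorescence near 667 nm with spot signal to noise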
[4] = probe aNOTCH2 binding on compound microarray – biochemical, small-molecule microarray, 635/667 nm fluorescence, primary screen (AID 1121); conditions: higher = more signal;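 note: score merges feature fluorescence read at 667 nm with its signal to noise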
[5] = target: Carbonic anhydrase 2 (Homo sapiens) (UniProt P00918); assay: compounds binding carbonic anhydrase 2 – biochemical, small-molecule microarray, Alexa647-labelled CAII, profiling panel (AID 1122); conditions: CAII-A647 binding fluorescence, higher = more signal
[6] = COS7 lysate on small-molecule microarray, probe aHis, 635 nm (AID 1123); conditions: COS7 cell lysate, fluorescence, higher = more signal;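 note: z-score combines 667nm fluorescence intensity with signal-to-noise per printed compound spot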
[7] = probe aLAP1 signal on lysate-treated microarray – cell lysate, small-molecule microarray, COS7 lysate, primary screen (AID 1124); conditions: probe aLAP1, fluorescence, higher = more signal;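 note: lysate comes from COS7 cells expressing LAP1 and is applied at 0.3 µg/mL; score merges spot fluorescence near 667 nm with signal-to-noise over triplicate slides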
[8] = test system: Sam68 (KHDRBS1); assay: compounds binding KHDRBS1 protein – biochemical, small-molecule microarray, 635 nm fluorescence, primary screen (AID 1125); conditions: higher = more signal;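 note: score merges 667 nm channel intensity with signal to noise over triplicate slides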
[9] = test system: Chordin-like protein 2 (CHRDL2); assay: compounds binding chordin-like 2 – biochemical, small-molecule microarray, 635 nm fluorescence, primary screen (AID 1126); conditions: fluorescence 635 nm, higher = more signal;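 note: printed compound slides probed with Chrdl2 protein at 4 µg/mL for 1 h at 4 C; score merges 667 nm emission intensity with signal to noise over three replicate slides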
[10] = target: Concanavalin-A (Canavalia ensiformis) (UniProt P02866); assay: compounds binding concanavalin A lectin – biochemical, small-molecule microarray, Alexa647 label, 635 nm, artefact control for SMM control protein annotation, primary screen (AID 1127); conditions: ConA-A647 binding fluorescence, higher = more signal;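 note: z combines 667 nm emission intensity with signal-to-noise across three replicate slides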
[11] = compounds binding Alexa647 anti-His antibody – biochemical, small-molecule microarray, 635 nm fluorescence, artefact control for SMM control protein annotation, primary screen (AID 1128); conditions: higher = more signal;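 note: score merges feature fluorescence with signal-to-noise for each printed compound spot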
[12] = test system: Human papillomavirus type 1a E7 protein (residues 1-88); assay: HPV1a E7 small-molecule binders, primary screen, biochemical, small-molecule microarray, residues 1-88, 635 nm (AID 1129); conditions: small-molecule microarray binding, fluorescence 635 nm; higher = more signal
[13] = target: Focal adhesion kinase 1 (Homo sapiens) (UniProt Q05397); assay: PTK2 protein binding on printed compound slides – biochemical, small-molecule microarray, 635/667 nm fluorescence, BSA, DTT, primary screen (AID 1130); conditions: 635 nm fluorescence, higher = more signal;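 note: composite of spot emission at 667 nm and signal to noise over triplicate slides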
[14] = test system: Fibrinogen (Alexa647-labelled); assay: Alexa647-fibrinogen binding to printed small molecules – biochemical, small-molecule microarray, 635/667 nm fluorescence, artefact control for SMM control-protein annotation, profiling panel (AID 1131); conditions: fibrinogen-A647 binding fluorescence, higher = more signal;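 note: z-score merges 667 nm fluorescence with per-spot signal-to-noise over triplicate slides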
[15] = target: Follistatin (Homo sapiens) (UniProt P19883); assay: FST protein binding to printed compounds – biochemical, small-molecule microarray, 635/667 nm fluorescence, primary screen (AID 1132); conditions: 635 nm fluorescence, higher = more signal
[16] = target: Fibroblast growth factor 2 (Homo sapiens) (UniProt P09038); assay: basic fibroblast growth factor binding to printed compounds – biochemical, small-molecule microarray, 635/667 nm fluorescence, primary screen (AID 1133); conditions: FGF2, fluorescence 635/667, higher = more signal
[17] = JC-1 mitochondrial potential readout, lung cancer cells – cell-based, A549, JC-1 fluorescence, basal, 24 h, 100 nL, profiling panel (AID 1138); conditions: higher = more signal;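 note: A549 lung adenocarcinoma cells under basal conditions with no added stimulus; test concentration not given here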
[18] = test system: Lefty1; assay: Lefty1 protein binding to printed compounds – biochemical, small-molecule microarray, 635/667 nm fluorescence, primary screen (AID 1139); conditions: fluorescence 635/667, higher = more signal
[19] = test system: wheat germ agglutinin (Triticum aestivum), Alexa647-labelled; assay: Alexa647-WGA lectin binding to printed small molecules – biochemical, small-molecule microarray, 635/667 nm fluorescence, artefact control for SMM control-protein annotation, profiling panel (AID 1140); conditions: WGA-A647 binding, 635 nm fluorescence, higher = more signal;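 note: score merges 667 nm feature emission with signal to noise over triplicate slides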
[20] = target: Luciferin 4-monooxygenase (Photinus pyralis) (UniProt P08659); assay: inhibition of purified Photinus pyralis luciferase – biochemical, luminescence, purified enzyme, 2006 set, primary screen (AID 1141); conditions: purified firefly luciferase, SteadyGlo luminescence, 30 min; higher = more signal, called active from +8 up or from −8 down;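 note: cell-free assay with purified firefly luciferase at 100 ng per well in PBS; test concentration not given here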
Luciferin 4-monooxygenase (Photinus pyralis), sequence (P08659 whole entry, looked up): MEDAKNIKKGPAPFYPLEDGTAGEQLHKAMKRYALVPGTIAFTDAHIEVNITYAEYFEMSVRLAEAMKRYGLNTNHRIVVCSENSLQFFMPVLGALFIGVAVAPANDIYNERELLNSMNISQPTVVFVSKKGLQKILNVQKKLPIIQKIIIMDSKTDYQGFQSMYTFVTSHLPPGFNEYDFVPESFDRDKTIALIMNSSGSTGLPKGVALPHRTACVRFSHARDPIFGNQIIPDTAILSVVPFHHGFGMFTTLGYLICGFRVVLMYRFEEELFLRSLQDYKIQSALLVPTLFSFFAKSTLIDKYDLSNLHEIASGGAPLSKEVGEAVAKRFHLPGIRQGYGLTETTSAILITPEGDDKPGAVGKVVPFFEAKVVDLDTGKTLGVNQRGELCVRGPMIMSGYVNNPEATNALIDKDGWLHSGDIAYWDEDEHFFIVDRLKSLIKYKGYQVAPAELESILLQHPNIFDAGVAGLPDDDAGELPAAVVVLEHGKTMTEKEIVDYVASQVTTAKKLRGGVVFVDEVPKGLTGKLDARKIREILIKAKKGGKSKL

Albumin (Bos taurus), sequence (P02769 whole entry, looked up): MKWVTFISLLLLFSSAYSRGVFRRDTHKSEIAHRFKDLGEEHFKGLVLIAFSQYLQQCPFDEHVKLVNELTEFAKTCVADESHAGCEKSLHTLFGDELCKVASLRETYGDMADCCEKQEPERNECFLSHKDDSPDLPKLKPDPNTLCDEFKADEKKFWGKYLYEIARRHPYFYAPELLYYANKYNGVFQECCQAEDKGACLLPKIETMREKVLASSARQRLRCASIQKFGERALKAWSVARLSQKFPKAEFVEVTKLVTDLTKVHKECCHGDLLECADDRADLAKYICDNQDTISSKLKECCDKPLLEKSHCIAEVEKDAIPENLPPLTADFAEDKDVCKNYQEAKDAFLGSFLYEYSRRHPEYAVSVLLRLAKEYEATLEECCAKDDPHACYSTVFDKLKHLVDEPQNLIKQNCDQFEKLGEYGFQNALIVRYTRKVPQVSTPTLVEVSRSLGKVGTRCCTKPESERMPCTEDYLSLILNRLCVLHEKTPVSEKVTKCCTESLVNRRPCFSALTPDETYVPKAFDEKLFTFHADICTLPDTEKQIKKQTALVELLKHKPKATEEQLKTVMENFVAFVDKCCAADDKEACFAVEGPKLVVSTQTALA
Concanavalin-A (Canavalia ensiformis), sequence (P02866 whole entry, looked up): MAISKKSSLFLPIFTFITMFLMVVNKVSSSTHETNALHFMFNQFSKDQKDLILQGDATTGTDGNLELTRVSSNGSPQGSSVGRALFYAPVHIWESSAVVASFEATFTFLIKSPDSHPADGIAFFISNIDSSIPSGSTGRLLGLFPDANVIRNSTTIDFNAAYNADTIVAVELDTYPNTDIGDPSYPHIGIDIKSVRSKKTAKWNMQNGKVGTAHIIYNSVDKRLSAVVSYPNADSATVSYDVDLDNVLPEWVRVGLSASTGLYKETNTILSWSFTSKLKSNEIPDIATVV
Fibroblast growth factor 2 (Homo sapiens), sequence (P09038 whole entry, looked up): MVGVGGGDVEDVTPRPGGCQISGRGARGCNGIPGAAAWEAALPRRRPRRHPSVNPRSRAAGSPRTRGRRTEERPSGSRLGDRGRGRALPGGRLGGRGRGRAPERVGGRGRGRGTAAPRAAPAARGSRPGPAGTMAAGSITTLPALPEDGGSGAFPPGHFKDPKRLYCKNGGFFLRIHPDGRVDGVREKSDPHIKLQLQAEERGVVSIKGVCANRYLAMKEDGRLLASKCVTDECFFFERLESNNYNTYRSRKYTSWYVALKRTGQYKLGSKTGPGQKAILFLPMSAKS
Focal adhesion kinase 1 (Homo sapiens), sequence (Q05397 whole entry, looked up): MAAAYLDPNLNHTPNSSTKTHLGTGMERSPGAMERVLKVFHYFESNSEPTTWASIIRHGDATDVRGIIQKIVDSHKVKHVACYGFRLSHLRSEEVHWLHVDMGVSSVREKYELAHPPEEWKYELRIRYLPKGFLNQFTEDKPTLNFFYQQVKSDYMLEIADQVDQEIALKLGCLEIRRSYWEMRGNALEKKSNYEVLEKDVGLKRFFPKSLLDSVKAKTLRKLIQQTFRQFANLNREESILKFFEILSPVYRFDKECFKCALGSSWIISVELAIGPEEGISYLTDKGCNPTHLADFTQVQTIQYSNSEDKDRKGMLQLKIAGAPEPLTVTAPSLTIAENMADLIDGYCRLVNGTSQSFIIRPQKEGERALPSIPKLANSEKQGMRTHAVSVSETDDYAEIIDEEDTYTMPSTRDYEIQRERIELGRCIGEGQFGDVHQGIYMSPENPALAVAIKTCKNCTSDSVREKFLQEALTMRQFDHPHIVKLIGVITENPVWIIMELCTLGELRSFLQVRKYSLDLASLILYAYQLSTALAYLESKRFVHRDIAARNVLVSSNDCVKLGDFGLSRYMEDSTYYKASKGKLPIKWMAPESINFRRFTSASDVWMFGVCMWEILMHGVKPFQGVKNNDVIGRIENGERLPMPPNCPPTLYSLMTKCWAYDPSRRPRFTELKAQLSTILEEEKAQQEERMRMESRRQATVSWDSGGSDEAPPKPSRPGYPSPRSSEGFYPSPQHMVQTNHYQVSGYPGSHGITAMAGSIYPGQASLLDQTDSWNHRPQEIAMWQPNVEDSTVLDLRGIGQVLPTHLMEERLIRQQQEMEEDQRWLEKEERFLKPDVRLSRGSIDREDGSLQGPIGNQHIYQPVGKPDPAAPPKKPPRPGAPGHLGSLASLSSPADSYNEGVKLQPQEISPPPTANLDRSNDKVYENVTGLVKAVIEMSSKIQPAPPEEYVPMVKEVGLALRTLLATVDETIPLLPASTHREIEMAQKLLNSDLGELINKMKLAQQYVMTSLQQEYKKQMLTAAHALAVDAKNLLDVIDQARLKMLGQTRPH
Follistatin (Homo sapiens), sequence (P19883 whole entry, looked up): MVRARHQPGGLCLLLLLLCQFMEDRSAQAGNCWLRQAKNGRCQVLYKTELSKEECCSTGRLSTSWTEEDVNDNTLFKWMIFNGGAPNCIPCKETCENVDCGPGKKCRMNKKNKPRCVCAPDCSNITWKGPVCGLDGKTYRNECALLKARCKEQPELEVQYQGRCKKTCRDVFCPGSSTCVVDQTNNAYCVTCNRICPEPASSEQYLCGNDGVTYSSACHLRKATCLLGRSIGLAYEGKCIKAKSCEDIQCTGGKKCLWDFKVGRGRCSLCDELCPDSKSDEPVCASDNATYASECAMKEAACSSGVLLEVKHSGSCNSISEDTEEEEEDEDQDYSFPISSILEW

Row | Structure (SMILES) | composite z-score [1] | composite Z-score [2] | composite z-score [3] | composite z-score [4] | composite z-score [5] | composite z-score [6] | composite z-score [7] | composite z-score [8] | composite z-score [9] | composite z-score [10] | composite z-score [11] | composite z-score [12] | composite z-score [13] | composite z-score [14] | composite z-score [15] | composite z-score [16] | z-score [17] | composite z-score [18] | composite z-score [19] | z-score [20]
1 | CCOC(=O)C[C@H]1[C@H](OC(=O)c2ccc(C(=O)c3ccccc3)cc2)[C@@H](NC(=O)Cc2ccc(OC)cc2)c2cc(OCCCO)ccc2N1C(=O)c1ccc2ccccc2n1 | 0.701 | 0.0505 (inactive) | -0.0445 | -0.0868 | 0.151 | 1.34 | 0.493 | 1.09 | -0.0473 | 0.818 | 0.325 | 0.727 | -0.314 | 0.858 | 0.513 | 0.312 | 0.842 | 0.735 | -0.028 | -0.849 (inactive)
2 | CS(=O)(=O)CCOC(=O)C1=CC(CCCO)=CC(c2ccc(CN3CCCC3)cc2)N(Cc2cccc(OC(F)(F)F)c2)C=C1C(=O)OCCS(C)(=O)=O (stereo not given) | 0.0883 | 0.25 (inactive) | 0.111 | -0.0254 | 0.454 | 1.16 | 0.0212 | 1.26 | 0.379 | 0.644 | 1.26 | 1.09 | 0.366 | 0.675 | 0.962 | 0.964 | 3.17 | 0.889 | 0.404 | -2.68 (inactive)
3 | NC(=O)N1C(=O)C2C(C1=O)C1C=C(CCCO)C2C(C2CC2)N1Cc1cc2c(cc1Br)OCO2 (stereo not given) | 0.277 | 0.0861 (inactive) | 0.0242 | -0.112 | 0.877 | 0.872 | -0.0694 | -0.989 | -0.667 | -0.0295 | 1.06 | -1.06 | 0.164 | 0.928 | 0.246 | -0.407 | 0.158 | 0.969 | 0.847 | -1.13 (inactive)
4 | O=C(O)C1N=C(c2ccc(OCCCO)cc2)N(c2ccccc2)O1 (stereo not given) | 0.811 | 0.488 (inactive) | 0.0967 | -0.037 | 0.589 | 0.321 | -0.287 | 1.3 | 0.153 | 0.658 | 1.73 | 1.1 | 0.817 | 0.953 | 1.3 | 1.18 | 0.0657 | 0.369 | 0.207 | -7.84 (inactive)
5 | CCCNC(=O)[C@@]1(Sc2ccc(C)cc2)CC(=O)N(Cc2ccccc2C(F)(F)F)[C@@H]1c1ccc(CO)cc1I | 0.31 | 0.222 (inactive) | 0.0696 | -0.123 | 0.624 | 1.82 | 0.116 | 1.29 | 0.315 | 0.435 | -0.132 | 0.934 | 0.0382 | 0.956 | 1.36 | 0.76 | -0.722 | 0.849 | 0.28 | 0.262 (inactive)
6 | COc1ccc([Si](C)(C)[C@H]2[C@H](CCO)O[C@@]3(C(=O)N(Cc4ccccc4)c4ccc(N5CCCCC5=O)cc43)[C@@H]2C)cc1 | 0.78 | 0.388 (inactive) | -0.0918 | -0.133 | 0.342 | 0.376 | 0.237 | 0.965 | 0.207 | 0.905 | 1.49 | 0.435 | 0.208 | 0.94 | 1.28 | 1.28 | 2.23 | 0.628 | 0.768 | -1.08 (inactive)
7 | COC(=O)[C@@]1(Cc2ccc(F)cc2)[C@H]2c3cc(C(=O)N(C)C)n(Cc4cc(C)n(C)n4)c3C[C@H]2CN1C(=O)c1ccccc1 | 1.03 | 0.467 (inactive) | 0.19 | 0.0552 | 0.806 | 3.08 | 0.738 | 1.31 | -0.141 | 1.01 | 2.76 | 1.2 | 0.646 | 0.795 | 0.577 | -0.237 | -0.013 | -0.574 | 0.537 | 0.272 (inactive)
8 | C=C(C(=O)CC[C@H](OC(C)=O)c1ccccc1OCCO)C(C)C | 0.0421 | -0.361 (inactive) | 0.029 | -0.0325 | -0.371 | -0.754 | 1.87 | -0.4 | -0.163 | -0.104 | -0.29 | -0.936 | -0.385 | -0.262 | 1.25 | 0.38 | -1.25 | 0.696 | -0.209 | 0.168 (inactive)
9 | Cc1ccc(S[C@]2(C(=O)O)CC(=O)N(C(C)C)[C@@H]2c2ccc(CO)cc2)cc1 | 0.07 | 0.264 (inactive) | -0.139 | -0.107 | 0.648 | -0.216 | 1.14 | 0.462 | -0.215 | 0.394 | 0.715 | -0.386 | 0.104 | -0.307 | 0.0281 | -0.129 | -0.233 | -0.0075 | 0.557 | 0.568 (inactive)
10 | [N-]=[N+]=NCc1ccccc1[C@@H]1OC(c2ccc(OCCCO)cc2)=N[C@]1(CCS(=O)(=O)c1ccccc1)C(N)=O | 0.0943 | 0.466 (inactive) | 0.369 | 0.0703 | 0.637 | 3.29 | 0.247 | 1.28 | 1.1 | 0.971 | 3.49 | 1.27 | 1.21 | 0.973 | 1.44 | 1.83 | -0.528 | 0.616 | 1.09 | -2.98 (inactive)
